Measurements: publication PMC4336329 (PLoS ONE, 2015)
Screen size: about 310,000 compounds; about 14,000 (4.5%) showed an effect of 50% or more. The effect is printed as a negative number. The entries come from a sample that favours strong results as a whole.

target: human ether-à-go-go-related gene (hERG) potassium channel (human, UniProt Q12809); experiment: primary screen, population patch clamp on CHO cells stably expressing hERG; higher = less effect of the substance
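Further: peak tail current of the secondary pulse compared with the same well before compound.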

Chain of human ether-à-go-go-related gene (hERG) potassium channel (Q12809 whole entry, looked up): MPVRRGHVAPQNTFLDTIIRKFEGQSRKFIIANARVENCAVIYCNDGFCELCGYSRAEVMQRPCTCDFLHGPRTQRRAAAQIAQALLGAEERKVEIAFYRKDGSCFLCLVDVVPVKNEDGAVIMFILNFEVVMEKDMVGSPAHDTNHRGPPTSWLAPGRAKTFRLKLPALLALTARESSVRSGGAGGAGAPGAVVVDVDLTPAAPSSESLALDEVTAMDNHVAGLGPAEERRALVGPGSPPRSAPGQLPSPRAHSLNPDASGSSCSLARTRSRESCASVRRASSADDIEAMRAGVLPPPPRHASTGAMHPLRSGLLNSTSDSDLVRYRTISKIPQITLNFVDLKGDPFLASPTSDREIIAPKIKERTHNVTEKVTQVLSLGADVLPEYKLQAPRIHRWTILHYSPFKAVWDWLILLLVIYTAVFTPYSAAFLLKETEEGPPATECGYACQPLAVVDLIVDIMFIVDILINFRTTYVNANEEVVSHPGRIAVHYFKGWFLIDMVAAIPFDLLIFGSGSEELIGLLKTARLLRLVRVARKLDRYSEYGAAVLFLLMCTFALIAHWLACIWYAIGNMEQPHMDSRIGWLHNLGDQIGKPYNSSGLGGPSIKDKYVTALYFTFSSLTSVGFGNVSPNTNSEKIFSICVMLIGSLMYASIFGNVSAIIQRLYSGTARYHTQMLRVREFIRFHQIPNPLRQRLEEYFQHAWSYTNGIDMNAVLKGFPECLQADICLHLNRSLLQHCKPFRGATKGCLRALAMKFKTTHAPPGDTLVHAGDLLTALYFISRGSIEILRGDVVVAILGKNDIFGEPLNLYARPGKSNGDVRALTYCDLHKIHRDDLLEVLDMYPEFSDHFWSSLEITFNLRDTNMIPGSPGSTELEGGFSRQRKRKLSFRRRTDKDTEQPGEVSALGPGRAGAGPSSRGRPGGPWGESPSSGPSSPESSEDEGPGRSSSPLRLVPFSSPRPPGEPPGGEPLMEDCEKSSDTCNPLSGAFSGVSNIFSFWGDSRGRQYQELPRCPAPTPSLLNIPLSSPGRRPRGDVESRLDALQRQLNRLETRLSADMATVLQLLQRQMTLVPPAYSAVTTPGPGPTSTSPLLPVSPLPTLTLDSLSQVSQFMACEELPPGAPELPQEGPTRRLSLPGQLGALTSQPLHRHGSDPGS

Question: For CC(C)(C)c1ccc(OCC(O)CN2CCOCC2)cc1 (stereo not shown), which “hERG current change (%, negative = inhibition) at 10uM” value is on record?
Answer: The value was -3.19%.

Question: COc1ccccc1-c1cc(C(=O)Nc2c(C)n(C)n(-c3ccccc3)c2=O)no1 was tested. Which “hERG current change (%, negative = inhibition) at 10uM” value did it give?
Answer: Its value is -34.9%.

Question: How did the “hERG current change (%, negative = inhibition) at 10uM” value turn out when Oc1oc(-c2ccccc2)nc1/C=N/c1nccs1 was run?
Answer: The value was 13.1%.

Question: With Cc1ccc(C(=O)OC2CCN(c3ccc([N+](=O)[O-])cc3)CC2)cc1 as the molecule, how does the “hERG current change (%, negative = inhibition) at 10uM” value read?
Answer: Its value is -1.78%.

Question: For Cc1nnc2ccc(-c3cccc(NC(=O)c4ccc(Br)o4)c3)nn12, which “hERG current change (%, negative = inhibition) at 10uM” value is on record?
Answer: The value was -75.8%.

Question: Which “hERG current change (%, negative = inhibition) at 10uM” value does the source give for Cc1onc(-c2ccccc2)c1C(=O)NC(C)C1CCCO1 (stereo not shown) here?
Answer: Its value is 10.5%.

Question: With O=C(NCCN1CCN(c2ccccc2)CC1)c1cccc(Br)c1 as the molecule, how does the “hERG current change (%, negative = inhibition) at 10uM” value read?
Answer: Its value is -60.2%.

Question: For Cc1c(C)c2ccc(OCC(=O)Nc3ccc(N4CCC(C)CC4)cc3)cc2oc1=O, which “hERG current change (%, negative = inhibition) at 10uM” value is on record?
Answer: The value was 14.7%.

Question: With Cc1cc(C(=O)NNC(=O)/C=C/c2ccc(F)cc2)c(C)o1 as the molecule, how does the “hERG current change (%, negative = inhibition) at 10uM” value read?
Answer: The value was 1.41%.

Question: C=CCC1(CC=C)CCCN1C(=O)C1CCC(=O)N(CCc2ccc(OC)cc2)C1 (stereo not shown) was tested. Which “hERG current change (%, negative = inhibition) at 10uM” value did it give?
Answer: The value was -18.6%.

Question: Which “hERG current change (%, negative = inhibition) at 10uM” value does the source give for Cc1cccc(N2CCN(C(C)C(=O)N3CCc4ccccc43)CC2)c1C (stereo not shown) here?
Answer: The value was 17%.

Question: With CCOC(=O)c1c(C)oc2c1cc(NS(=O)(=O)c1ccc(C(=O)O)cc1)c1ccccc12 as the molecule, how does the “hERG current change (%, negative = inhibition) at 10uM” value read?
Answer: The value was -60.7%.

Question: How did the “hERG current change (%, negative = inhibition) at 10uM” value turn out when O=C(CSc1nnc(-c2ccccc2)n1-c1ccccc1)NCc1ccco1 was run?
Answer: Its value is 1.47%.

Question: How did the “hERG current change (%, negative = inhibition) at 10uM” value turn out when COCCn1cc(C(=O)c2cc(Br)ccc2O)cc(C#N)c1=O was run?
Answer: The value was 2.45%.

Question: Which “hERG current change (%, negative = inhibition) at 10uM” value does the source give for CN(C)c1ccc(/C=N/NC(=O)c2ccc(Cn3cc(Br)cn3)o2)cc1 here?
Answer: Its value is -46.1%.

Question: How did the “hERG current change (%, negative = inhibition) at 10uM” value turn out when CCCCCCCC(=O)Nc1cc(C(=O)NCc2ccc(C)cc2)ccc1N1CCC2(CC1)CC(c1cccc(Br)c1)=NO2 was run?
Answer: The value was 2.8%.

Question: For CCc1c(C)nc2ncnn2c1Nc1ccccc1C, which “hERG current change (%, negative = inhibition) at 10uM” value is on record?
Answer: The value was -34.1%.

Question: How did the “hERG current change (%, negative = inhibition) at 10uM” value turn out when CCN(CC)S(=O)(=O)c1ccc(O)c(C(=O)OCC(=O)N(C)Cc2ccccc2)c1 was run?
Answer: The value was -55.4%.

Question: Which “hERG current change (%, negative = inhibition) at 10uM” value does the source give for Cc1ccc(S(=O)(=O)NCCC(=O)NC2CCCCC2C)cc1 (stereo not shown) here?
Answer: The value was 3.4%.

Question: Which “hERG current change (%, negative = inhibition) at 10uM” value does the source give for CN1CCN(c2ccc([N+](=O)[O-])c(NCC3CCCO3)c2)CC1.Cl (stereo not shown) here?
Answer: Its value is -41.4%.

Question: O=C(Cc1cccs1)NNC(=O)c1ccc(F)cc1 was tested. Which “hERG current change (%, negative = inhibition) at 10uM” value did it give?
Answer: Its value is 3.91%.

Question: With CCN(CC)C(=O)CSc1nc2c(sc(=S)n2-c2ccccc2OC)c(=O)n1-c1ccccc1 as the molecule, how does the “hERG current change (%, negative = inhibition) at 10uM” value read?
Answer: Its value is -4.22%.

Question: How did the “hERG current change (%, negative = inhibition) at 10uM” value turn out when CCOc1ccc(C(=O)CCN2CCCCC2)cc1 was run?
Answer: Its value is -19.7%.

Question: Which “hERG current change (%, negative = inhibition) at 10uM” value does the source give for COc1ccc(N=C2CCCN2CC(N)=O)cc1.Cl here?
Answer: Its value is -0.486%.

Question: How did the “hERG current change (%, negative = inhibition) at 10uM” value turn out when Cc1ccc(OCCN2CCCC2)cc1.O=C(O)C(=O)O was run?
Answer: The value was -3.76%.

Question: Which “hERG current change (%, negative = inhibition) at 10uM” value does the source give for CCN(CC)CCN=C(C)c1c(O)n(-c2ccccc2OC)c(=O)[nH]c1=O here?
Answer: Its value is 4.71%.

Question: How did the “hERG current change (%, negative = inhibition) at 10uM” value turn out when COc1cc(C#N)ccc1OCC(=O)Nc1cccc(S(=O)(=O)N2CCCC2)c1 was run?
Answer: Its value is -44.4%.

Question: How did the “hERG current change (%, negative = inhibition) at 10uM” value turn out when Cc1ccc(Nc2ccc(C(N)=O)cc2[N+](=O)[O-])cc1C was run?
Answer: The value was 8.9%.

Question: How did the “hERG current change (%, negative = inhibition) at 10uM” value turn out when O=C(Cc1cn2ccsc2n1)Nc1nc2c(s1)CCCC2 was run?
Answer: Its value is -0.221%.

Question: O=c1cc(CN2CCN(S(=O)(=O)c3ccccc3[N+](=O)[O-])CC2)nc2sccn12 was tested. Which “hERG current change (%, negative = inhibition) at 10uM” value did it give?
Answer: The value was -53.7%.

Question: COc1ccc(/C=C(/NC(=O)c2ccccc2)C(=O)NC(Cc2c[nH]c3ccccc23)C(=O)O)cc1 (stereo not shown) was tested. Which “hERG current change (%, negative = inhibition) at 10uM” value did it give?
Answer: Its value is 14.5%.

Question: Which “hERG current change (%, negative = inhibition) at 10uM” value does the source give for Cc1nn(Cc2nnc(SCC(=O)Nc3cccc(C(F)(F)F)c3)n2C)c(C)c1[N+](=O)[O-] here?
Answer: Its value is -57.7%.

Question: Which “hERG current change (%, negative = inhibition) at 10uM” value does the source give for Cc1ccccc1CCNCc1cc2cccc(C)c2[nH]c1=O here?
Answer: Its value is -52.2%.

Question: Which “hERG current change (%, negative = inhibition) at 10uM” value does the source give for COc1cccc(CN2CCN(C3CCN(c4ccccc4C)CC3)CC2CCO)c1 (stereo not shown) here?
Answer: Its value is -66.2%.

Question: For COc1ccc(/C=C(\NC(=O)c2ccccc2)C(=O)NCCN2CCOCC2)cc1, which “hERG current change (%, negative = inhibition) at 10uM” value is on record?
Answer: Its value is -34.3%.

Question: How did the “hERG current change (%, negative = inhibition) at 10uM” value turn out when CCOc1ccc(C(=O)CCC(=O)N2CCN(S(=O)(=O)c3cccc(F)c3)CC2)cc1 was run?
Answer: Its value is -30.7%.

Question: COc1ccc(NS(=O)(=O)c2ccc(NC(=S)NC(=O)/C=C/c3ccccc3)cc2)nn1 was tested. Which “hERG current change (%, negative = inhibition) at 10uM” value did it give?
Answer: The value was -3.33%.

Question: How did the “hERG current change (%, negative = inhibition) at 10uM” value turn out when CCOC(=O)C1CCN(CCC(=O)Nc2ccc(C)c(C)c2)CC1 was run?
Answer: Its value is -54.2%.

Question: Which “hERG current change (%, negative = inhibition) at 10uM” value does the source give for CN(/N=C/c1ccccc1O)C(=S)c1ccccc1 here?
Answer: The value was -3.8%.

Question: For COc1ccccc1N1CCN(C(=O)c2cc(-c3ccc(F)cc3)on2)CC1, which “hERG current change (%, negative = inhibition) at 10uM” value is on record?
Answer: The value was 19.1%.

Question: Cc1ccc2[nH]c(CN3CCC(CO)(CC4CCCCO4)CC3)c(C)c2c1 (stereo not shown) was tested. Which “hERG current change (%, negative = inhibition) at 10uM” value did it give?
Answer: Its value is -43.7%.

Question: How did the “hERG current change (%, negative = inhibition) at 10uM” value turn out when CCN1CCN(Cc2cc(=O)oc3cc4c(cc23)CCC4)CC1 was run?
Answer: Its value is -29.7%.

Question: With COc1ccc([N+](=O)[O-])cc1NC(=O)Nc1ccc(OC)c(OC)c1 as the molecule, how does the “hERG current change (%, negative = inhibition) at 10uM” value read?
Answer: Its value is 8.37%.

Question: Which “hERG current change (%, negative = inhibition) at 10uM” value does the source give for CCc1ccc(S(=O)(=O)N2c3ccc(C)cc3C3CN(C)CCC32)cc1 (stereo not shown) here?
Answer: Its value is -60.4%.

Question: With CCN1CCN(c2c(Cl)cccc2NC(=O)c2ccc(Br)o2)CC1 as the molecule, how does the “hERG current change (%, negative = inhibition) at 10uM” value read?
Answer: The value was -73.6%.

Question: Which “hERG current change (%, negative = inhibition) at 10uM” value does the source give for CCCCCOC(=O)c1ccc(N2C(=O)C3C4C=CC(C4)C3C2=O)cc1 (stereo not shown) here?
Answer: Its value is -6.84%.

Question: For C=CCn1c(SCC(=O)N(CC)C2CCS(=O)(=O)C2)nc2cc(C(=O)O)ccc2c1=O (stereo not shown), which “hERG current change (%, negative = inhibition) at 10uM” value is on record?
Answer: Its value is 5.01%.

Question: How did the “hERG current change (%, negative = inhibition) at 10uM” value turn out when COc1ccccc1CC(=O)N1CCOCC1 was run?
Answer: The value was 21%.

Question: Which “hERG current change (%, negative = inhibition) at 10uM” value does the source give for CC1CCN(CCCNC(=O)c2ccc3c(=O)n(Cc4ccc(Cl)cc4)c(=S)[nH]c3c2)CC1 here?
Answer: Its value is -68.4%.

Question: O=C(NCCNC(=O)c1ccccn1)c1cccc(F)c1 was tested. Which “hERG current change (%, negative = inhibition) at 10uM” value did it give?
Answer: Its value is 23.7%.

Question: How did the “hERG current change (%, negative = inhibition) at 10uM” value turn out when CC(=O)N1CCN(c2nc(C)nc3sc4c(c23)CCC(C)C4)CC1 (stereo not shown) was run?
Answer: Its value is -19.3%.

Question: Which “hERG current change (%, negative = inhibition) at 10uM” value does the source give for COc1ccc2c(c1)c(C(=O)CN1CCN(C)CC1)c(C)n2Cc1ccccc1 here?
Answer: The value was -35%.

Question: For CC1(C)CC(=O)C2=C(C1)OC1=C(C(=O)CC(C)(C)C1)C2c1ccccc1, which “hERG current change (%, negative = inhibition) at 10uM” value is on record?
Answer: The value was 16.9%.

Question: With COc1cccc(C(=O)C2CCCN(Cc3cccc(-n4nc(C)cc4C)c3)C2)c1 (stereo not shown) as the molecule, how does the “hERG current change (%, negative = inhibition) at 10uM” value read?
Answer: Its value is -59.4%.

Question: Which “hERG current change (%, negative = inhibition) at 10uM” value does the source give for CCN(C(=O)COC(=O)CNC(=O)c1ccc(C)s1)c1ccccc1 here?
Answer: The value was 16.5%.

Question: O=C(Cc1cccc2ccccc12)NNC(=O)c1cccs1 was tested. Which “hERG current change (%, negative = inhibition) at 10uM” value did it give?
Answer: The value was 15.7%.

Question: Which “hERG current change (%, negative = inhibition) at 10uM” value does the source give for COCc1c(C(=O)N2CCN(CCOc3ccccc3)CC2)oc2ccccc12 here?
Answer: The value was -63.5%.

Question: N#CCCN(C(=O)COC(=O)CNC(=O)C12CC3CC(CC(C3)C1)C2)c1ccccc1 was tested. Which “hERG current change (%, negative = inhibition) at 10uM” value did it give?
Answer: The value was -23.5%.
